The list is not random: actives were taken first. Their share in the collection is about 27%.
CYP2C19 inhib: blockers of cytochrome P450 2C19 activity – biochemical, luminescence, ADME assay, primary screen; CYP2C19 Supersomes, luciferin-H EGE luminescence, 30 min; AID 778, 2007; P33261; inhibition, % at 5 µM; 96,000 compounds, 21% hits;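 active = CYP2C19 inhibition above a set limit at 5 µM in the primary screen, cut at about 50% in these data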;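 note: plate controls were negative control wells for no effect and 2.5 mM tranylcypromine positive control for full effect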
CYP2C9 inhib: blockers of cytochrome P450 2C9 activity – biochemical, luminescence, ADME assay, primary screen; P11712; CYP2C9 Supersomes, luciferin-H conversion; 96,000 compounds, 20% hits; inhibition, % at 5 µM;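 active = blocking of liver enzyme CYP2C9 beyond about 50% at 5 µM, limit read from the data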
EphB4 ephrin blk: EphB4-ephrin-B2 interaction antagonists, primary screen, biochemical, TNYL-RAW peptide probe, fluorescence polarization; EphB4 LBD / TNYL-RAW-Alexa532 peptide; inhibition, % at 7 µM; 97,000 compounds, 0.15% hits; AID 720, 2007;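 active = inhibition above the screen-wide mean inhibition plus 3 SD, cut at about 15% in these data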;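 note: 0% = DMSO wells and 100% = excess unlabeled TNYL-RAW peptide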
CYP2C9 act: human CYP2C9 activators, primary screen, biochemical, luminescence; Cytochrome P450 2C9 (Homo sapiens), P11712; recombinant CYP2C9, luciferin-H conversion; stronger effect = higher value; factor 1 = untreated enzyme, 0 = blocked; activation factor at 5 µM; 96,000 compounds, 1.4% hits;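 active = activation factor of 2 or more for CYP2C9 at a 5 µM dose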;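 note: 0 = sulfaphenazole-blocked wells and 1 = vehicle-only wells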
CYP2C19 activ: human CYP2C19 activators, primary screen, biochemical, luminescence; Cytochrome P450 2C19 (Homo sapiens), P33261; recombinant CYP2C19, luciferin-H EGE luminescence; stronger effect = higher value; 0 = fully inhibited enzyme, 1 = untreated enzyme; activation factor at 5 µM; 96,000 tested, under 10 active; AID 1025, 2008;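 active = activation factor of at least 2 at 5 µM in the primary screen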;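 note: 0 = wells with 2.5 mM tranylcypromine and 1 = vehicle-only wells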
The depositor's hits bear a star; nt = not tested or not shown.

SMILES | CYP2C19 inhib | CYP2C9 inhib | EphB4 ephrin blk | CYP2C9 act | CYP2C19 activ
CC(C)(SC(=S)N1CCOCC1)C(=O)O | -9 | -16 | 3 | 1.2 | 1.1
COc1cc(S(=O)(=O)N(Cc2ccc(C)cc2)Cc2ccco2)ccc1-n1cnnn1 | 64* | 53* | 4 | 0.5 | 0.4
CCCOc1cc(C)c(Cl)cc1S(=O)(=O)N(CC)CC | nt | nt | 3 | nt | nt
Cc1ccc(S(=O)(=O)NCCNc2ccc([N+](=O)[O-])cc2C(F)(F)F)cc1 | 49 | 77* | 1 | 0.2 | 0.5
O=C(COC(=O)c1ccc(S(=O)(=O)NCc2ccco2)cc1)NC1CCCCC1 | 3 | 31 | 2 | 0.7 | 1
C=CCn1c(-c2ccc(N)cc2)nc2ccccc21 | 23 | 33 | 0 | 0.7 | 0.8
O=c1c2ccccc2nc(SCc2cc(=O)n3ccsc3n2)n1CCCO | 25 | 38 | 5 | 0.6 | 0.8
CC(C)CN(C(=O)COC(=O)CCN1C(=O)c2ccccc2C1=O)C1CCS(=O)(=O)C1 (stereo unspecified) | 7 | -6 | -4 | 1.1 | 0.9
CCOC(=O)N1CCC(NC(=O)c2cn(-c3ccc(OC)cc3)c(=O)c3ccccc23)CC1 | 91* | 90* | 8 | 0.1 | 0.1
O=C(CCn1ccc2ccccc21)Nc1ccc(N2CCOCC2)cc1 | 55* | 28 | 3 | 0.7 | 0.4
Cc1cc(C(=O)NCc2cccnc2)no1 | -12 | -16 | nt | 1.2 | 1.1
COc1ccc(/C=N/NC(=O)c2ccn[nH]2)cc1COc1ccc(Cl)cc1 | 37 | 38 | -8 | 0.6 | 0.6
Cc1cc(NC(=O)CSc2nc3ccccc3c(=O)n2C(C)c2ccccc2)no1 (stereo unspecified) | 82* | 14 | 1 | 0.9 | 0.2
CCc1ccc2oc(-c3cc(N)ccc3O)nc2c1 | 44 | 32 | -13 | 0.7 | 0.6
CCOc1ccccc1C1N(c2ccc(OC)cc2)C(=O)C2CCCN21 (stereo unspecified) | 8 | 14 | 2 | 0.9 | 0.9
CC(C)CC(=O)n1sc(NC(=O)c2ccccc2)nc1=O | -16 | 34 | 3 | 0.7 | 1.2
CN(C)c1ccc(NC(=O)CN2CCN(S(=O)(=O)c3cc(Cl)ccc3Cl)CC2)cc1 | 32 | -49 | 2 | 1.5 | 0.7
NS(=O)(=O)c1ccc(CCNC(=O)C2CCN(S(=O)(=O)c3cnc[nH]3)CC2)cc1 | -7 | 40 | 8 | 0.6 | 1.1
O=C(c1c[nH]c2ccc(S(=O)(=O)N3CCOCC3)cc2c1=O)N1CCN(c2ccccn2)CC1 | 11 | 15 | 5 | 0.9 | 0.9
Cc1ccc(-c2onc3ccc(C4(C)OCCO4)cc23)cc1 | 60* | 54* | 1 | 0.5 | 0.4
CCn1c(SCC(=O)O)nnc1-c1ccccc1 | 7 | 3 | -10 | 1 | 0.9
CCOC(=O)CCc1c(C)nc(SCC(=O)O)c(C#N)c1C | -21 | 23 | -3 | 0.8 | 1.2
O=C(CCN1C(=O)c2ccccc2C1=O)Nc1ccccn1 | -16 | -22 | -7 | 1.2 | 1.2
CCN1CCN(c2ncnc3c2nnn3Cc2ccccc2)CC1 | 49 | 1 | -5 | 1 | 0.5
CCCC(=O)Nc1ccc(Oc2ccc(NC(=O)CCC)cc2)cc1 | nt | nt | 0 | nt | nt
SMILES | CYP2C19 inhib | CYP2C9 inhib | EphB4 ephrin blk | CYP2C9 act | CYP2C19 activ
CCCOc1ccc(NC2=CC(=O)CC(C)(C)C2)cc1 | 37 | 79* | -2 | 0.2 | 0.6
O=S(=O)(c1cccc(-c2nc3n(n2)Cc2ccccc2-3)c1)N1CCCC1 | -12 | -9 | nt | 1.1 | 1.1
COC(=O)c1c(N)c(C#N)c2n1CCCCC2 | 76* | 6 | 2 | 0.9 | 0.2
Cn1nc(-c2ccccc2)c(CSc2ccccc2Cl)c1Cl | 36 | 24 | 1 | 0.8 | 0.6
CC(=O)C1=C(C)NC(SCC(=O)c2ccccc2)=C(C#N)C1CC(C)C (stereo unspecified) | 42 | 59* | -3 | 0.4 | 0.6
COc1cccc(C2=CC(c3cccs3)n3nnnc3N2)c1 (stereo unspecified) | 38 | 40 | 1 | 0.6 | 0.6
COC(=O)c1cc(=O)n(CCc2ccc(OC)cc2)c(=Nc2ccc(F)c(Cl)c2)s1 | 28 | 56* | 0 | 0.4 | 0.7
Cc1ccccc1C(=O)c1c[nH]c(C(=O)NCC2CCCO2)c1 (stereo unspecified) | 9 | 9 | -3 | 0.9 | 0.9
C=CCNC(=S)NNC(=O)CCC(O)CCCCC (stereo unspecified) | 15 | 43 | -2 | 0.6 | 0.8
CCOC(=O)N1CCN(C(=O)CSCC(=O)Nc2nc(-c3ccc(OC)cc3)cs2)CC1 | 84* | 83* | 4 | 0.2 | 0.2
CCOC(=O)N1CCN(c2nc3ccccc3nc2C(C#N)S(=O)(=O)c2ccc(C)cc2)CC1 (stereo unspecified) | 33 | 92* | 1 | 0.1 | 0.7
Cc1ccccc1CN(c1ccc(C(=O)Nc2ccccc2C(=O)N2CCCC2)cc1)S(C)(=O)=O | 99* | 91* | -7 | 0.1 | 0
O=S(=O)(c1ccccc1)N1CCCC1c1nc2ccccc2s1 (stereo unspecified) | 19 | 21 | 0 | 0.8 | 0.8
C=CCNS(=O)(=O)c1ccc(OC)c(C)c1 | 30 | -171 | -9 | 2.7* | 0.7
Nc1cc(CN2C(=O)c3ccccc3C2=O)cc(Cl)c1O | 14 | -254 | 1 | 3.5* | 0.9
CCOC(=O)N1CCC(NC(=O)CSCc2cnn(-c3ccccc3)c2-n2cccc2)CC1 | 57* | 51* | -6 | 0.5 | 0.4
O=c1c(Cl)c(NCCCO)cnn1-c1nc2ccccc2[nH]1 | 46 | 5 | -5 | 1 | 0.5
COCCN=C1Sc2nc3c(C)cccc3cc2CN1Cc1ccco1 | 30 | 57* | 3 | 0.4 | 0.7
CCOC(=O)C(C)Sc1cc(CS(=O)(=O)c2ccccc2)nc(-c2ccccc2)n1 (stereo unspecified) | 77* | 96* | -3 | 0 | 0.2
COc1ccc(N(CC(=O)Nc2cccc(SC)c2)S(C)(=O)=O)cc1 | 94* | 89* | nt | 0.1 | 0.1
CCC(=O)N1CCN(c2ccccc2NC(=O)COc2ccccc2Cl)CC1 | 87* | 94* | -8 | 0.1 | 0.1
CCNC(=S)NNC(=O)c1cc(-c2ccccc2C)nc2ccccc12 | 0 | 60* | 6 | 0.4 | 1
COc1ccc(C(=O)OC(C)CN2CCOCC2)cc1OC (stereo unspecified) | 2 | -6 | nt | 1.1 | 1
CCOc1ccc(NS(=O)(=O)c2cc(Cl)ccc2OC)cc1 | 43 | 91* | -7 | 0.1 | 0.6
CCOC(=O)c1c(NC(=O)CSc2nnc(CNc3ccc(F)cc3)o2)sc(C(C)=O)c1C | 89* | 94* | 5 | 0.1 | 0.1

From PubChem
